This passage reports inhibition results from PubChem BioAssay AID651699 (Sanford-Burnham Center for Chemical Genomics, 2012).

Screen size: about 360,000 compounds; about 2,100 (0.58%) were called active. The sample as a whole holds a higher share of actives than the screen did. A number with no mark means an inactive call. No stated cut-off is given here; in the data, active means inhibition above about 36%; inactive means the rest.

This assay deals with NEDD8-conjugating enzyme Ubc12 (Homo sapiens) + NEDD8-activating enzyme E1 regulatory subunit (Homo sapiens) (UniProt P61081+Q13564). Kind of assay: NEDD8 transfer onto cullin, blockade – biochemical, TR-FRET, uHTS, NAE and Ubc12, primary screen (AID 651699). Particulars: TR-FRET cullin neddylation, at 25 µM, hits give high values.
Chain of NEDD8-conjugating enzyme Ubc12 (Homo sapiens) + NEDD8-activating enzyme E1 regulatory subunit (Homo sapiens) (P61081 whole entry, looked up): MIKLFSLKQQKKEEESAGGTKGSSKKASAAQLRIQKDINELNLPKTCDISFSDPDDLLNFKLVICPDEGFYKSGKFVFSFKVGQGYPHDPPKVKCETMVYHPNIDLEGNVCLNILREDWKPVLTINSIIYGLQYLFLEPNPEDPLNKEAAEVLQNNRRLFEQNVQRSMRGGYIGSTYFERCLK
Chain of NEDD8-conjugating enzyme Ubc12 (Homo sapiens) + NEDD8-activating enzyme E1 regulatory subunit (Homo sapiens) (Q13564 whole entry, looked up): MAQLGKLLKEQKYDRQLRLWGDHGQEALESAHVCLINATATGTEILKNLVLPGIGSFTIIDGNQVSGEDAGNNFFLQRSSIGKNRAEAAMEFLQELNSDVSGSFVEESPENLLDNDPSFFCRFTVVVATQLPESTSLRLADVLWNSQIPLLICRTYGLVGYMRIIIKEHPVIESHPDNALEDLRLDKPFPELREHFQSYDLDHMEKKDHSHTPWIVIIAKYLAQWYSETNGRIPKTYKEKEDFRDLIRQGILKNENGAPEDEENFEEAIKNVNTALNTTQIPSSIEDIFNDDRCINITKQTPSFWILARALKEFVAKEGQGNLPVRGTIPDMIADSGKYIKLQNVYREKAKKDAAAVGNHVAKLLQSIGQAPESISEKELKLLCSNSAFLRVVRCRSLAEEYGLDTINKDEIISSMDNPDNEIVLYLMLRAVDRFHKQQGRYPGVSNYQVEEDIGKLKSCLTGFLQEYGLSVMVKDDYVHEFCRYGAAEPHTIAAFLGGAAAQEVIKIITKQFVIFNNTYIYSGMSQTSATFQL
On to `COc1cccc(Nc2nnc(SCC(=O)N3CC(C)OC(C)C3)s2)c1` (centres undefined), for which the inhibition is -4.5%.
In the case of `CSCCC(NS(=O)(=O)/C=C/c1ccccc1)C(=O)N1CCC(C)CC1` (centres undefined) it was 5.25%; in that of `COc1ccccc1N(C)S(=O)(=O)c1ccc(Cl)c(C(=O)Nc2ccncc2)c1`, 13.9%; in that of `COc1ccc2[nH]c(=O)c(CNc3ccc(C)c(C)c3)cc2c1`, 23.5%.
Turning to `COc1ccc(CC(N)c2csc(NC(=O)NC(c3ccccc3)c3ccccc3)n2)cc1` (centres undefined), the inhibition was -1.83%.
Turning to `COc1ccc(S(=O)(=O)N2CCN(C)CC2)c(C)c1`, the inhibition was -9.29%.
For the compound `CCOc1cc(C(=O)Nc2c(C)ccc3nsnc23)cc(OCC)c1OCC`, the inhibition is 41.7% (active).
As for `COc1cccc(NC(=O)CN(C)C(=O)/C=C/c2cn(-c3ccccc3)nc2-c2cccs2)c1`, the inhibition was 60.2% (active).
In the case of `O=C(N/N=C/c1ccccc1O)C1CCCC1`, the inhibition was 44.9% (active).
With `Cc1ccc(-c2cc(C(=O)N/N=C/C=C/c3ccccc3)n[nH]2)o1`, the inhibition was -6.17%.
Consider `Cc1cc(/C=C2/C(=N)N3C(=NC2=O)SN=C3S(C)(=O)=O)c(C)n1-c1ccccc1`, for which the inhibition was 44.8% (active).
Next, `C=CCn1c(COc2ccc(F)cc2)nnc1SCC(=O)Nc1cccc(S(N)(=O)=O)c1`: 5.06%.
Next, `COc1cccc2cc(/C(C)=N/NC(=O)c3ccco3)oc12`: -10.7%; `COC(=O)c1cc2c(N)c(C(=O)c3ccc(Cl)cc3)sc2nc1C(OC)OC`: 12.2%; `CCCn1c(C2CCCN2c2nc(-c3ccc(OC)cc3)cs2)nc2ccccc21` (centres undefined): -26.8%.
Turning to `COc1ccc(N2CC(C(=O)N[C@@H](C)C(=O)N3CCCCC3)CC2=O)cc1` (some centres undefined), the inhibition is -5.41%.
As for `O=C1c2cccc(OCC(=O)N3N=C(c4cccs4)CC3c3ccc(F)cc3)c2CCN1Cc1ccccc1` (centres undefined), the inhibition is -25.8%.
Next, `O=C(CNC(=O)c1ccc(Br)o1)NCC1CCCO1` (centres undefined): 10.6%.
As to `COc1ccc([N+](=O)[O-])cc1C1NN=C(c2cccc3ccccc23)S1` (centres undefined), the inhibition was -3.56%.
In the case of `CCSC1=NCCN1C(=O)c1ccc(S(=O)(=O)N(CC)CC)cc1` it was -10.5%.
Take `Cc1cccc(N)c1SC1CCCCC1O` (centres undefined): the inhibition was 6.45%.
In the case of `O=C(NCc1cccc(C(F)(F)F)c1)c1ccc2sc(COCCO)nc2c1` it was 3.36%; in that of `CCCCNS(=O)(=O)c1ccc(S(=O)(=O)n2cnc3ccccc32)cc1`, -2.84%; in that of `COc1cccc(/C=N/NC(=O)C(=O)N2CCCC2)c1`, -14.6%.
For `CCN1CCCC1CNc1ncnc2c1[nH]c1ccc(F)cc12` (centres undefined), the inhibition was 37% (active).
As for `Cc1noc(C)c1C(=O)OCC(=O)N1CCN(S(=O)(=O)c2ccc3ccccc3c2)CC1`, the inhibition was -4.19%.
Next, `O=S(=O)(NC1CC2CCC1C2)c1ccc(Cl)cc1` (centres undefined): -2.94%.
Consider `CCOc1ccc2nc(Cl)c(C3CC(c4ccccc4)=NN3C(=O)c3cccs3)cc2c1` (centres undefined), for which the inhibition was -162%.
Consider `COc1ccc(CCN2C(=O)C3CC=C(C)CC3C2=O)cc1OC` (centres undefined), for which the inhibition was 1.1%.
Next, `O=C(CCl)NNc1cccc(Cl)n1`: 3.4%; `CC(=O)c1ccc(NC(=O)c2ccc(-n3cncn3)c([N+](=O)[O-])c2)cc1`: -41.9%; `COc1ccc(-c2cc3c(c4c2ccn4C)C2CCC3C2)cn1` (centres undefined): -50.3%.
`C[N+](C)(C)CCNC(=O)c1c[nH]c2ccccc12`: the inhibition was 16.8%.
Turning to `Cc1ccc(O)c(NC(=S)NC(=O)COc2ccc(Br)cc2)c1`, the inhibition was 12.7%.
Next, `CCCCC(=O)N(C)c1c(CC)nc2c(OCc3ccc(Cl)cc3Cl)cccn12`: 8.51%; `NNC(=O)c1oc2nc(-c3ccccc3)cc(-c3ccco3)c2c1N`: 51.2% (active).
`Cn1c(N2CCOCC2)c(C=O)c2ccccc21`: the inhibition is 13.5%.
Consider `CC(=O)/C(=N\Nc1ccc(Cl)cc1Cl)Sc1cccc2cccnc12`, for which the inhibition is -3.61%.
In the case of `O=C(NCCc1ccc(F)cc1)c1n[nH]c2ccccc12`, the inhibition was 9.02%.
For the compound `COCC(=O)N(C)[C@H]1C[C@H]2c3cc(Oc4ccccc4C)ccc3CCN2C(=O)[C@H]1[C@H](C)O`, the inhibition is 2.1%.
On to `COc1ccc(C2CC(c3cccs3)=NN2C(=O)COC(=O)c2cc3ccccc3cc2O)cc1OC` (centres undefined), for which the inhibition was 0.97%.
As to `CCO[C@H]1OC(C(=O)NCc2ccccc2)=C[C@@H](c2coc3ccccc3c2=O)[C@@H]1CCCO`, the inhibition was -9.63%.
Next, `O=C(NNC(=S)NC1CC2CCC1C2)c1ccc(Cl)cc1` (centres undefined): 62.7% (active); `CSCCC(NC(=O)c1ccc(Cl)cc1Cl)C(=O)NNC(=O)c1csc(N2CCOCC2)n1` (centres undefined): 31%.
Next, `O=C1c2ccccc2C(c2nc3ccccc3[nH]2)N1c1ccccc1` (centres undefined): 4.84%; `COc1ccccc1/C=C/C(=O)NC(=S)N1CCOCC1`: -10.5%.
Turning to `NC(=O)Cn1cc(/C=N\NS(=O)(=O)c2ccccc2)c2ccccc21`, the inhibition is -17.8%.
Next, `CCOc1ccc2[nH]c(=O)c(CN(Cc3nnnn3CCc3ccccc3)CC3CCCO3)cc2c1` (centres undefined): 44% (active).
Regarding `COC(=O)c1noc(C)c1-c1ccnn1C(=O)c1ccc(Cl)cc1`, the inhibition is -11.9%.
For `CCN(CC(=O)Nc1c(F)cccc1F)C(=O)c1ccc(-c2ccccc2)cc1`, the inhibition is 4.05%.
With `O=S(=O)(Nc1ccccn1)c1cccc(S(=O)(=O)c2ccc(Cl)cc2)c1`, the inhibition is -0.91%.
With `CC(=O)Nc1ccc(S(=O)(=O)N(CCc2ccccc2)CC(=O)N/N=C/c2ccc(C(=O)O)cc2)cc1`, the inhibition is -5.24%.
In the case of `CCOC(=O)C1=C(O)/C(=C/c2cc(C)n(-c3ccccc3)c2C)N=C1C` it was 16.8%; in that of `O=C(NCc1nnnn1-c1ccc(Cl)cc1)c1ccc2c(c1)OCO2`, -5.24%; in that of `O=C(/C=C/c1cn(-c2ccccc2)nc1-c1ccc2c(c1)OCCO2)NCCCN1CCOCC1`, 46.4% (active).
For `COc1ccc(CNC(=O)C(=O)N2CCC3(CC2)OCCN3S(=O)(=O)c2ccc(C)cc2)cc1`, the inhibition was 4.54%.
`CC1CCC2CCCCC2N1C(=O)c1cc([N+](=O)[O-])cc([N+](=O)[O-])c1` (centres undefined): the inhibition is -35.2%.
Regarding `Cc1cc(C)c(C=NNc2nc3c([nH]2)c(=O)n(C)c(=O)n3C)c(C)c1`, the inhibition is 39.2% (active).
As for `CCOc1cc(/C=N/Nc2cc(C)nc3ccc(C)cc23)ccc1O`, the inhibition is 39.9% (active).

As usually defined, the inhibition is the drop in the measured response relative to a control, in per cent.
